Here are results for 6 compounds from PubChem BioAssay AID623908 (Johns Hopkins Ion Channel Center, 2012).

SMILES strings stand for the structures. Screen size: about 2,500 compounds; about 1,500 (60%) were called active.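 How the source made its calls: active means duplicate-averaged ratio beyond 3 SD from buffer wells, up or down, though filed actives are nearly all decreases; inactive means the rest.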 The set was probably picked from earlier hits. Not all results are given here.

The assay can be described thus: dye ratio change in CHT-lacking host cells – cell-based, parental HEK293, membrane potential dye, counter-screen for CHT activator project (AID 623908). Conditions: parental HEK293, membrane potential dye fluorescence (FDSS); at 10 µM; measured after EC20 choline addition. On the technique in general: The purpose of a counterscreen is to sort out artefacts and off-target activity.
As for `Cc1nc2ccc(N3CCN(C)CC3)cc2nc1C`, the ratio readout change was -22.9 (active).

On to `CCN1CCN(c2ccc([N+](=O)[O-])cc2C#N)CC1`, for which the ratio readout change is -38.3 (active). The value for `CN1CCN(c2cc(N3CCNCC3)ccc2[N+](=O)[O-])CC1` was -81.4 (active).

As for `CCOc1ccc(-c2cc(C)[n+](CCN(CC)CC)c(-c3ccc(OCC)cc3)c2)cc1`, the ratio readout change entry is “inactive”.

In the case of `CC[N+](CC)(CC)CCCCCCCCCC[N+](CC)(CC)CC`, the ratio readout change was -41.6 (active). For `CCCCCn1c(=O)c(C(=O)Nc2c(C)n(C)n(-c3ccccc3)c2=O)c(O)c2ccccc21`, the ratio readout change result was “inactive”.
